Screening results from PubChem BioAssay.
Hits are enriched below; roughly 3.6% of the tested compounds scored in any of these assays.
TGFb inhibitor: inhibitors of TGF-b signaling. 410,000 tested, 1.2% active. HepG2 CAGA-GFP TGF-b/SMAD3 reporter, GFP fluorescence, 18 h; TGF-beta stimulated, 500 pg/mL final. Potency, µM (titrated, usually from 46.1 µM), actives largely listed as inhibitors. AID 588855; also: nearly all actives have a fitted effect of over 65% in size
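HEPG2 CAGA-GFP reporter cells (1000/well, DMEM with 1% FBS) received compounds, then recombinant TGF-beta at 500 pg/mL final for 18 hours at 37 degrees C. Per-cell GFP summed per well was normalised to unstimulated and stimulated DMSO controls before curve fitting.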
A549 tox-1: counter-screen for Nrf2 inhibitors: cytotoxicity in A549 cells. A549 ARE-Fluc cells, CellTiter-Fluor viability, 18-24 h. Potency, µM (doses to about 46 µM), usual class: inhibitors. 390,000 tested, 0.16% active. AID 504648
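A549 ARE_Fluc cells in 5% FBS OPTI-MEM were exposed to compounds in concentration-response for 18-24 h at 37 deg C. Viability was read by CellTiter-Fluor fluorescence (Ex 405/Em 525) after 30 min, before the luciferase read.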
HepG2 tox: HepG2 cytotoxicity, counter-screen for TGF-b inhibitors | HepG2 CAGA-GFP viability, ATP luminescence, 18 h | Potency, µM (titrated, usually from 46.1 µM), actives largely listed as cytotoxic | 410,000 tested, 0.76% active | AID 588856
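CellTiter-Glo luminescence gave cytotoxicity after 18 hours at 37 degrees C. The cells were HepG2 CAGA-GFP in 1% FBS DMEM, stimulated with 500 pg/mL TGF-beta after compound addition. %Activity was normalised to no-cell wells (complete cell-killing) and DMSO (no toxicity), and curves were fitted and classified.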
Nrf2 inh: blocks Nrf2 signaling; 360,000 tested, 2.1% active; A549 ARE-Fluc reporter, luciferase luminescence, 18-24 h; Potency, µM (top dose mostly 46 µM), most hits filed as inhibitors; also: nearly all actives have a fitted effect of over 60% in size
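Concentration-response testing used A549 ARE_Fluc cells at 5000 cells/well. Following an 18-24 h compound incubation, viability was read by fluorescence (Ex 405/Em 525) and luciferase output by luminescence.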
Nrf2 ARE act: activates Nrf2 signaling; Potency, µM (doses to about 46.1 µM), hits mostly activators; 410,000 tested, 0.31% active; AREc32 ARE-luciferase reporter (MCF7-derived line), luminescence, 24 h; also: nearly all actives have a fitted effect of over 65% in size
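Nrf2 activation is followed as ARE-luciferase induction in the AREc32 line after one day of compound treatment; luminescence is read with Steady-Glo.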
FLuc counter 3: counter-screen for Nrf2 inhibitors: firefly luciferase enzyme inhibition; shares compounds with Nrf2 inh; purified firefly luciferase, luminescence inhibition; Potency, µM (series often up to 57.5 µM), most hits filed as inhibitors; 1,400 tested, 4% active; AID 720522; also: nearly all actives have a fitted effect of over 65% in size
Target sequence (P08659 whole entry, looked up): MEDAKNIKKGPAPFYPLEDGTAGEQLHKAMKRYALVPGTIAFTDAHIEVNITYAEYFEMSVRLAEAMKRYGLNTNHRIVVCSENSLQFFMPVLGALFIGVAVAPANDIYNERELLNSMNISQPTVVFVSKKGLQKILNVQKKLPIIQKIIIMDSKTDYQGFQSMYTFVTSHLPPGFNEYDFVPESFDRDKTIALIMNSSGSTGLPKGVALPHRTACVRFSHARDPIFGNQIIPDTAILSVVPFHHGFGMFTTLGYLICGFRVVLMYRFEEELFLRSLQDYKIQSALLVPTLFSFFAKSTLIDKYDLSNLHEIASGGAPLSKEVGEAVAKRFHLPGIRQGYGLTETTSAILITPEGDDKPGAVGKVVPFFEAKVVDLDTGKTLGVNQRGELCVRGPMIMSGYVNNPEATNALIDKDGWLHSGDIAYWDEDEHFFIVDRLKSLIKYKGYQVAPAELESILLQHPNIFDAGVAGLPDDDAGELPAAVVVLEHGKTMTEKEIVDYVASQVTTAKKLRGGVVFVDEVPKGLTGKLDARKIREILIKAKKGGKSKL
A549 tox-2: A549 cytotoxicity, Nrf2 inhibitor counterscreen; Potency, µM (highest dose often 46.1 µM), usual class: inhibitors; AID 720523; A549 ARE-Fluc cells, cytotoxicity counterscreen; shares compounds with Nrf2 inh; 1,400 tested, 2% active;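 also: cells exposed to compounds for 18 to 24 hours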
ARE-Fluc inh: reduces Nrf2 ARE reporter signal in A549 cells; Potency, µM (series often up to 46.1 µM), hits mostly inhibitors; shares compounds with Nrf2 inh; A549 ARE-firefly luciferase reporter, luminescence; 1,400 tested, 74% active; also: nearly all actives have a fitted effect of over 65% in size
Numbers stand for hits; . = inactive; ? = inconclusive; / = no result given; [ ] = remark or other dose. Calls follow the shape of the dose curve; as a rule, active = well fitted curve in the direction sought with a large enough effect; inconclusive = small, poorly fitted or top-dose-only effect, or another doubt; inactive = no such curve, though single readings can be large; an effect the other way counts as inactive or inconclusive.

SMILES	TGFb inhibitor	A549 tox-1	HepG2 tox	Nrf2 inh	Nrf2 ARE act	FLuc counter 3	A549 tox-2	ARE-Fluc inh
CC1Cc2cc(S(=O)(=O)NCc3ccccc3)ccc2N1C(=O)C1CCC1 (centres undefined)	.	.	.	1.6µM	.	.	.	?
COc1ccc(N2CCN(S(=O)(=O)c3ccc4c(c3)CC(C)N4C(C)=O)CC2)cc1 (centres undefined)	.	.	.	9.2µM	.	.	.	5.8µM
CCC(=O)Nc1ccccc1-c1nc2ccccc2n(C(CC)C(=O)Nc2cccc(Cl)c2)c1=O (centres undefined)	.	.	.	.	.	/	/	/
CN1CCc2c(OCC(=O)N3CCCc4ccccc43)cccc2C1=O	.	?	.	9.2µM	.	.	.	?
COC(=O)c1ccc(COc2ccc(/C=C(\C#N)c3nc4ccccc4[nH]3)cc2OC)o1	.	.	.	.	.	/	/	/
CSc1nc2c(ccc3ccccc32)o1	.	.	.	.	.	/	/	/
CCN1CCS/C1=C\C=C\C1=[N+](CC)CCS1	?	?	.	1.6µM	.	.	?	6.5µM
CC(=O)OCC(=O)[C@@]1(O)CC[C@H]2[C@@H]3CCC4=CC(=O)CC[C@]4(C)[C@H]3[C@@H](O)C[C@@]21C	.	.	.	0.041µM	.	.	.	0.073µM
COc1ccc(S(=O)(=O)NCc2ccco2)c2ccccc12	.	?	.	3.66µM	?	/	/	/
O=C(NCc1cccnc1)c1cccs1	.	.	.	.	.	/	/	/
COc1cccc(C(=O)OCC(=O)c2ccc(Br)s2)c1	.	.	.	.	.	/	/	/
CC(/C=C/c1ccccc1)=N\Nc1nc2c(c(=O)[nH]c(=O)n2C)n1CCO	.	.	.	.	.	/	/	/
CCOc1ccc(S(=O)(=O)n2nc(C)cc2C)cc1	.	.	.	.	.	/	/	/
CC(C)(C)c1ccc(S(=O)(=O)Nc2ccc(Cc3ccncc3)cc2)cc1	?	?	.	9.2µM	.	.	?	0.021µM
CC(C)(C)C(=O)NC1CC2CCCC(C1)N2C(=O)Nc1ccc(Cl)cc1 (centres undefined)	.	.	.	.	.	/	/	/
COc1ccc2c(c1)c(C)cc[n+]2Cc1ccccc1	?	.	.	6.5µM	.	.	.	10µM
O=C(NCc1nnc(SCC(=O)N2CCCc3ccccc32)n1-c1ccccc1)c1cccc2ccccc12	.	.	.	2.6µM	.	.	.	10µM
CCCN1CCN(c2ncnc3sc(C(=O)Nc4ccc(OC(F)(F)F)cc4)c(C)c23)CC1	22.4µM	.	.	/	.	/	/	/
COc1cc(OC)cc(-c2cc3nc(C)c(CCC(=O)O)c(C)n3n2)c1	.	.	.	1.5µM	.	11µM	.	2.6µM
CC12CC(c3ccccc3O1)N(C(=O)c1ccco1)C(=S)N2c1ccccc1 (centres undefined)	.	?	.	8.2µM	.	.	.	.
CCCCCCCCCn1ccc(=N)cc1	?	?	.	3.3µM	.	.	.	8.2µM
CC(=O)Nc1ccc(C(=O)Nc2ccc3c(c2)N(C2CCCC2)C(=O)c2ccccc2S3)cc1	.	.	.	/	.	/	/	/
c1ccc2c(N=NN3CCCCC3)ccnc2c1	.	/	.	/	/	.	.	5.8µM
Cc1ccc2nc(-c3c[nH]c4ccccc34)c(Nc3ccc(F)cc3)n2c1	.	?	.	.	?	/	/	/
CCCN(CCC)S(=O)(=O)c1ccc(C(=O)Nc2nnc(-c3cccc(OC)c3)o2)cc1	.	?	.	6.5µM	.[9.22 µM]	.	?	4.6µM
SMILES	TGFb inhibitor	A549 tox-1	HepG2 tox	Nrf2 inh	Nrf2 ARE act	FLuc counter 3	A549 tox-2	ARE-Fluc inh
COc1ccccc1N1CCN(C(c2ccccn2)c2nnnn2C2CCCCC2)CC1 (centres undefined)	.	.	.	.	.	/	/	/
NC(=O)c1ccc(Nc2nc(C(N)COCc3ccccc3)cs2)cc1 (centres undefined)	.	/	.	/	.	/	/	/
CC(Cc1cccs1)NC(=S)Nc1ccc(Cl)c(Cl)c1 (centres undefined)	?	.	.	?	.	/	/	/
COc1ccc(OC)c(Nc2nc3nonc3nc2N2CCCCC2)c1	.	.	.	.	.	/	/	/
CC(=O)N(C(C)=O)c1ncc2c([nH]c3ccccc32)c1C#N	.	.	.	8.2µM	.	.	.	/
CC1(c2ccc3ccccc3c2)NC(=O)N(CC(=O)N2CCN(Cc3ccccc3)CC2)C1=O (centres undefined)	?	?	.	1.3µM	.	.	.	4.6µM
CC(=O)c1c(C)[nH]c(C(=O)CN2CCN(S(=O)(=O)c3ccccc3[N+](=O)[O-])CC2)c1C	.	.	.	21µM	.	/	/	/
CCOc1ccccc1-c1nc(SCC(=O)c2ccc(OC)c(Br)c2)n[nH]1	.	.	.	.	.	/	/	/
CN(CCc1ccccc1)C(=O)c1ccc(NC(=O)Cc2ccc(NC(=O)C3CCCN(C(=O)CCc4ccccc4)C3)cc2)cc1 (centres undefined)	.	.	.	1.3µM	.	.	.	4.1µM
CC(=O)c1cn(CCOc2ccccc2C)c2ccccc12	.	.	.	4.6µM	.	.	.	6.5µM
COc1cc(CNc2ccc3[nH]c(=O)[nH]c3c2)cc(Cl)c1OCc1ccccc1F	.	?	.	?	.	/	/	/
O=C(COc1ccccc1Cl)NCCCNC(=O)c1cccnc1	.	.	.	3.7µM	.	.	.	9.2µM
Cn1c(N)c(C(=O)CSc2nn(-c3ccccc3)c(=S)s2)c(=O)n(C)c1=O	?	.	.	7.3µM	.	.	.	9.2µM
COC(=O)c1ccccc1NC(=O)c1cc(-c2ccc(O)cc2)on1	.	.	.	.	.	/	/	/
COc1ccc(OC(C)c2nc3ccccc3[nH]2)cc1 (centres undefined)	.	.	.	9.2µM	.	.	.	.
